Measured values taken from the supplement of paper PMC10849652.
The full data set covers some 8,800 targets. This sample favours those with a hit. About 0.5% of all pairs of compound and target were hits. A number with no mark means an inactive call.

Experiments:
Assay in all cases: log2 fold change, soluble protein after heating vs DMSO (PISA); higher = thermal stabilisation; K562 lysate, 10 uM; active = over 0.2 and 3.5 SD of the protein, either way, in both replicates (recomputed)
nilotinib = compound: Cc1cn(-c2cc(NC(=O)c3ccc(C)c(Nc4nccc(-c5cccnc5)n4)c3)cc(C(F)(F)F)c2)cn1 [nilotinib]
Procedure, shortened: (§1)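 Quantification was by TMTpro 16plex LC-MS/MS with equalised channel sums, applied to the supernatant after 21,000xg for 90 min. Samples were crude K562 extract at 1 mg/mL protein in PBS pH 7.4 with 1 mM MgCl2, treated with 10 μM compound for 30 min, heated for 3 min across 48°C-58°C, pooled and brought to 0.5% NP-40 at 4°C. Values are log-two fold changes in thermal stability relative to solvent controls, from duplicates.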

[1] = compound: Cc1nc(Nc2n[nH]c3c2CN(C(=O)N[C@H](CN(C)C)c2ccccc2)C3(C)C)c2sccc2n1
Procedure, shortened: as §1

dasatinib = compound: Cc1nc(Nc2ncc(C(=O)Nc3c(C)cccc3Cl)s2)cc(N2CCN(CCO)CC2)n1 [dasatinib]
Procedure, shortened: as §1

[2] = compound: Cc1ncc(-c2ccnc(Nc3ccc(S(C)(=O)=O)cc3)n2)n1C(C)C
Procedure, shortened: as §1

[3] = compound: Cn1cc(-c2ccc3c(c2)CCN3C(=O)Cc2cccc(C(F)(F)F)c2)c2c(N)ncnc21
Procedure, shortened: as §1

quisinostat = compound: Cn1cc(CNCC2CCN(c3ncc(C(=O)NO)cn3)CC2)c2ccccc21 [quisinostat]
Procedure, shortened: as §1

tipifarnib = compound: Cn1cncc1[C@@](N)(c1ccc(Cl)cc1)c1ccc2c(c1)c(-c1cccc(Cl)c1)cc(=O)n2C [tipifarnib]
Procedure, shortened: as §1

[4] = compound: NC(=O)Nc1cc(-c2cccc(F)c2)sc1C(=O)N[C@H]1CCCNC1
Procedure, shortened: as §1

[5] = compound: NC(=O)c1cnc(N[C@@H]2CCCC[C@@H]2N)nc1Nc1cccc(-n2nccn2)c1
Procedure, shortened: as §1

[6] = compound: NC1(c2ccc(-c3nc4ccn5c(=O)[nH]nc5c4cc3-c3ccccc3)cc2)CCC1
Procedure, shortened: as §1

Sequence of UniProt P51790 (P51790 whole entry, looked up): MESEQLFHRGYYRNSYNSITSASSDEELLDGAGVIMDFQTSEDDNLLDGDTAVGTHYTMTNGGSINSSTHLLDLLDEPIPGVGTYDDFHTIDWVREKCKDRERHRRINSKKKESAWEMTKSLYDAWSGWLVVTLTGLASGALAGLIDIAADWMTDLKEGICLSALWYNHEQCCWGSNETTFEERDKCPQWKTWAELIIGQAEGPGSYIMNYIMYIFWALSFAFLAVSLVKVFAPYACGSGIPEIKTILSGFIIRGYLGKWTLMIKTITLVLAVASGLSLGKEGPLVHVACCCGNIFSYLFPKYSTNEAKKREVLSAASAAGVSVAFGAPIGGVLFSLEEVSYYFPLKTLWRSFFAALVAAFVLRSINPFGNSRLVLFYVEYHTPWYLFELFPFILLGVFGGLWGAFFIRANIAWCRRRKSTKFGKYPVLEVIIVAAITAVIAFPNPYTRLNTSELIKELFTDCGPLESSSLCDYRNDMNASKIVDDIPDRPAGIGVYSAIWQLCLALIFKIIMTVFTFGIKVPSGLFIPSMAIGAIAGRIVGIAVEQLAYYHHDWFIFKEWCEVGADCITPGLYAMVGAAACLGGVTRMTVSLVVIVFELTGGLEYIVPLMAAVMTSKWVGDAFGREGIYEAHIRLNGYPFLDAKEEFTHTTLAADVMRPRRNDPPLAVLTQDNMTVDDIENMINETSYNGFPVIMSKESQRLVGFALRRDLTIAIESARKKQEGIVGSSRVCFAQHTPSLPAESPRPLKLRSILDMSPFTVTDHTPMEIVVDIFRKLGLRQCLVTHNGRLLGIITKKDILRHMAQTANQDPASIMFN
Sequence of UniProt Q99828 (Q99828 whole entry, looked up): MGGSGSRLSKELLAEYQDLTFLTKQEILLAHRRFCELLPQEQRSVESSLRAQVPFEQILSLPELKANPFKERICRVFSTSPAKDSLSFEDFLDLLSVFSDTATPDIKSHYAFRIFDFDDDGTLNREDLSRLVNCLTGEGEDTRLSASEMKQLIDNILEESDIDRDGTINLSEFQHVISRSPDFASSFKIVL
Sequence of UniProt P99999 (P99999 whole entry, looked up): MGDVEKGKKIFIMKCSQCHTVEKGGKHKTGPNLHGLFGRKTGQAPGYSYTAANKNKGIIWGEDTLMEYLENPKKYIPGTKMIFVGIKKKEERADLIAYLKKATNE
Sequence of UniProt Q9BW66 (Q9BW66 whole entry, looked up): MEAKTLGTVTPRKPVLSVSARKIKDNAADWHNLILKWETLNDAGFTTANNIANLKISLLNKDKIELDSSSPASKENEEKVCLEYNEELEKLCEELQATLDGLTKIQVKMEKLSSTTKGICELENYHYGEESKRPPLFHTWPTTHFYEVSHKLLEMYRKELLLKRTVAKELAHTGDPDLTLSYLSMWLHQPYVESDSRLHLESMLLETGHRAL
Sequence of UniProt P06732 (P06732 whole entry, looked up): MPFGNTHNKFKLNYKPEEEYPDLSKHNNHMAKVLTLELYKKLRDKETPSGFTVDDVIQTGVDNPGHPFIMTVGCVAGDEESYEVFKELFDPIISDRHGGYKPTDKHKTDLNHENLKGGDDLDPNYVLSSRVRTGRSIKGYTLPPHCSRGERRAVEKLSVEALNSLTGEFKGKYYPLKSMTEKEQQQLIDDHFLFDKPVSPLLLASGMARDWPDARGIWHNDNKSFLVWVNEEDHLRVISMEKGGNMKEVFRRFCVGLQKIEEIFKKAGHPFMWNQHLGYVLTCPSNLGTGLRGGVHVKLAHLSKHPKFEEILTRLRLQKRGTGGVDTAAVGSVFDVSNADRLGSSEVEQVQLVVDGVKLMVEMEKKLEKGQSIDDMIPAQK
Sequence of UniProt Q9BQ75 (Q9BQ75 whole entry, looked up): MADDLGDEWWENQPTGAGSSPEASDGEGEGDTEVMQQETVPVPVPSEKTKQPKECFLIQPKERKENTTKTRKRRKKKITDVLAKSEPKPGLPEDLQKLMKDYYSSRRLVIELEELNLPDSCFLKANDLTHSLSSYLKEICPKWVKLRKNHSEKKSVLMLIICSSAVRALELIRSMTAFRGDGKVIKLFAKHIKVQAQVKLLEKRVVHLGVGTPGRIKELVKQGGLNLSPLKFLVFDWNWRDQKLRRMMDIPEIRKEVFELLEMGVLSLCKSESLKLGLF
Sequence of UniProt P19784 (P19784 whole entry, looked up): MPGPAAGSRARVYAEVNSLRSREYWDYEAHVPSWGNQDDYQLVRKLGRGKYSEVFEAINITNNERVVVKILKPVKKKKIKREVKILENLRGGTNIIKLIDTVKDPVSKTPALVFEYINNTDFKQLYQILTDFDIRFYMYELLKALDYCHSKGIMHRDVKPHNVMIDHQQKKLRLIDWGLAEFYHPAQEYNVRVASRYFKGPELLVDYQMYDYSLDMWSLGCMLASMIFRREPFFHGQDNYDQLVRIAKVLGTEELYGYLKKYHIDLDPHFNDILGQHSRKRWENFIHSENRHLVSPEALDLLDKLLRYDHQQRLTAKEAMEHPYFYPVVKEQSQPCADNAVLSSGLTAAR
Sequence of UniProt Q92796 (Q92796 whole entry, looked up): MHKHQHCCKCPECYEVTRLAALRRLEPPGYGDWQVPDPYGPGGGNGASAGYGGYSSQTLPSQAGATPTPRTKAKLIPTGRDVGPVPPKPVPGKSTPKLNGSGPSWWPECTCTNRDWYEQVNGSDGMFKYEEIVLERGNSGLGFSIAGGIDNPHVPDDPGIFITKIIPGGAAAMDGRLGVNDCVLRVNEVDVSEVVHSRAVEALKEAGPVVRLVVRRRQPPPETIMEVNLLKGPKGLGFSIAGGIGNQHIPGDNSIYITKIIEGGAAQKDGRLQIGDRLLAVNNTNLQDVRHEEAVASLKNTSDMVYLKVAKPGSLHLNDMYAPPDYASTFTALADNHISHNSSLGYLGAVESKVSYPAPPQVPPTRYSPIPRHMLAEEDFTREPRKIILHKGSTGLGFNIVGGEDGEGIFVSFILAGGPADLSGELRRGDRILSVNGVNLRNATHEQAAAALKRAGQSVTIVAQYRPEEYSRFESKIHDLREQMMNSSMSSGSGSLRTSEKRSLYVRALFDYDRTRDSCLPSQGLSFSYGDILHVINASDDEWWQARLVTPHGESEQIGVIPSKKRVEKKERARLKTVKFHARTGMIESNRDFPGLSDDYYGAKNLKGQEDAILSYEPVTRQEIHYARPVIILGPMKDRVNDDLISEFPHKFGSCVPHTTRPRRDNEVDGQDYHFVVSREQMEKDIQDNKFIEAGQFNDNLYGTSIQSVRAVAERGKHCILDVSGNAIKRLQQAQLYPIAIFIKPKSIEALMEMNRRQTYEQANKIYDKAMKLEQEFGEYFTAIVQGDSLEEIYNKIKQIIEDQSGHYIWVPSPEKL
Sequence of UniProt P53355 (P53355 whole entry, looked up): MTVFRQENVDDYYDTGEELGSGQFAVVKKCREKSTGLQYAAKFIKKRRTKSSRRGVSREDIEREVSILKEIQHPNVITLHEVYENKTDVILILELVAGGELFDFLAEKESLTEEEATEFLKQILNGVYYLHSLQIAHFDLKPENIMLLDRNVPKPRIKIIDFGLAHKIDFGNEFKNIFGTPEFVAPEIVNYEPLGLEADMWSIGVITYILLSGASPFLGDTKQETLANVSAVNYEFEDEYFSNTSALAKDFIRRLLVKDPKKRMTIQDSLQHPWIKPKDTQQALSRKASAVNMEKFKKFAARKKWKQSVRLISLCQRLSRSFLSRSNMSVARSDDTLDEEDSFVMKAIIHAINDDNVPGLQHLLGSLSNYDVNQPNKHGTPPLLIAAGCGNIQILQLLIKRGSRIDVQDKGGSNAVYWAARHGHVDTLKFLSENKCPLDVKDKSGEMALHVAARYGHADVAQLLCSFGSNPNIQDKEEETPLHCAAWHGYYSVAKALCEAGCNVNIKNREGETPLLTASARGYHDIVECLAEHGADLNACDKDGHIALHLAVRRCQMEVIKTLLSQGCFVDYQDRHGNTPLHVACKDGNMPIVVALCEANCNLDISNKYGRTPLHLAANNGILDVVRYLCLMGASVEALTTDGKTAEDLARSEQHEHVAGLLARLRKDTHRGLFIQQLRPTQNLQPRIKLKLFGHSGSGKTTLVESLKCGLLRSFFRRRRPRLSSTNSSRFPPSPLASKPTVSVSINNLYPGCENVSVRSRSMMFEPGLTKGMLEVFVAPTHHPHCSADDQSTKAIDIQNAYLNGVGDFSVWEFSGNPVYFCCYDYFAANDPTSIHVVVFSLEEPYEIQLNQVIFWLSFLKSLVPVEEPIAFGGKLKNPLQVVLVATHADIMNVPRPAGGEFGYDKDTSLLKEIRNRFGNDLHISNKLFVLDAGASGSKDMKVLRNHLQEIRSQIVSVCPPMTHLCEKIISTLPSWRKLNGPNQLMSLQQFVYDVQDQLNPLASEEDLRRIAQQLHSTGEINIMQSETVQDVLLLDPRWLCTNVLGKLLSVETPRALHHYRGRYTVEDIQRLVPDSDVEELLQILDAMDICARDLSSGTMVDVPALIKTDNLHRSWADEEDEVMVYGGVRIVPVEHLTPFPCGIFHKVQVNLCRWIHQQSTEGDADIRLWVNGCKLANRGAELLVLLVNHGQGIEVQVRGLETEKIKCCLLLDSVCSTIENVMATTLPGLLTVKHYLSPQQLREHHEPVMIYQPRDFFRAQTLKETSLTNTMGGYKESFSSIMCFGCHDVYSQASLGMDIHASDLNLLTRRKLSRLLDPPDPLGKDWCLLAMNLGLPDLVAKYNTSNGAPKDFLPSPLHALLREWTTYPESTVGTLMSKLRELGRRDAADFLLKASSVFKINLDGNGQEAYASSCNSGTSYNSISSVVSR
Sequence of UniProt P61024 (P61024 whole entry, looked up): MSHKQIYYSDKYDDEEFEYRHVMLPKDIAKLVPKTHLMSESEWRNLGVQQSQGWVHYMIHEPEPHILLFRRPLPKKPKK
Sequence of UniProt Q92564 (Q92564 whole entry, looked up): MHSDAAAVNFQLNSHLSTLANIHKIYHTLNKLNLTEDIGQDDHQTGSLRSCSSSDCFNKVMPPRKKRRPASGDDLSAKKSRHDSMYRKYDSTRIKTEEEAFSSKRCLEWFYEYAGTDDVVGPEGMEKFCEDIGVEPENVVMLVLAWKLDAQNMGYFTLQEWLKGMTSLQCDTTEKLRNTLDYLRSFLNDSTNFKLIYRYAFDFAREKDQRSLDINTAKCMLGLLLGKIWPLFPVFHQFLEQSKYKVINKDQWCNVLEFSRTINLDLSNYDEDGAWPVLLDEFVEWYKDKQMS

Target | log2 fold change (nilotinib) | log2 fold change [1] | log2 fold change (dasatinib) | log2 fold change [2] | log2 fold change [3] | log2 fold change (quisinostat) | log2 fold change (tipifarnib) | log2 fold change [4] | log2 fold change [5] | log2 fold change [6]
CSNK2A2 (UniProt P19784) | -0.031 | 0.195 | -0.039 | 0.254 | -0.004 | 0.001 | -0.014 | 0.094 | 0.018 | -0.003
CHFR (UniProt Q96EP1) | 0.035 | 0.082 | 0.017 | 0.019 | 0.049 | 0.02 | 0.013 | 0.036 | 0.246 | 0.005
DDR1 isoform 5 (UniProt Q08345) | 0.036 | 0.013 | 0.083 | -0.216 | 0.103 | 0.045 | -0.012 | -0.054 |  | 
DCP2 (UniProt Q8IU60) | -0.065 | -0.051 | 0.009 | 0.032 | -0.018 | -0.094 | -0.012 | 0.014 | 0.03 | 0.024
CYCS (UniProt P99999) | 0.014 | -0.038 | 0.001 | 0.008 | -0.037 | 0.035 | 0.015 | -0.003 | -0.015 | 0.022
DES (UniProt P17661) | 0.009 | -0.04 | -0.024 | 0.004 | -0.057 | -0.162 | -0.008 | 0 | 0.041 | 0.034
CYP51A1 (UniProt Q16850) | 0.124 | -0.026 | 0.048 | 0.034 | 0.083 | -0.021 | 0.664 (active) | -0.016 | -0.009 | -0.081
DLG3 isoform 2 (UniProt Q92796) | -0.036 | 0.027 | -0.062 | 0.146 | -0.004 | -0.007 | 0.085 | -0.03 | -0.031 | -0.049
DLGAP5 (UniProt Q15398) | -0.013 | 0.029 | -0.036 | 0 | 0.001 | -0.033 | 0.001 | 0.011 | 0.006 | 0.007
CIB1 (UniProt Q99828) | -0.014 | -0.016 | 0.022 | 0.045 | 0.008 | 0.004 | 0.002 | -0.011 | 0.041 | 0
CLIP1 isoform 2 (UniProt P30622) | 0.055 | -0.04 | 0.049 | -0.073 | -0.01 | -0.049 | 0.015 | -0.015 | 0.029 | -0.059
CMSS1 (UniProt Q9BQ75) | -0.025 | 0.014 | -0.019 | 0 | 0.014 | 0.023 | 0.06 | 0.013 | 0.004 | 0.031
CKS1B (UniProt P61024) | -0.03 | 0.04 | 0.065 | -0.066 | 0.011 | 0.069 | 0.106 | -0.051 | 0 | 0.11
CORO1A (UniProt P31146) | 0.003 | -0.012 | -0.146 | 0.022 | 0.034 | -0.028 | 0.032 | -0.015 | -0.017 | -0.026
DCP1A (UniProt Q9NPI6) | 0.022 | 0.117 | -0.052 | -0.023 | -0.001 | -0.042 | 0.039 | 0.008 | -0.041 | -0.03
DAZAP1 (UniProt Q96EP5) | -0.066 | 0.04 | 0.015 | 0.044 | -0.016 | 0.118 | -0.039 | 0.005 | 0.01 | -0.008
DEF6 (UniProt Q9H4E7) | -0.058 | 0.046 | -0.034 | 0.033 | 0.006 | -0.044 | 0.027 | 0.067 | 0.044 | -0.01
DCUN1D4 isoform 3 (UniProt Q92564) | 0.023 | -0.007 | -0.062 | -0.009 | -0.046 | 0.066 | 0.017 | -0.019 | -0.036 | -0.043
DCTN1 isoform 4 (UniProt Q14203) | 0.304 | -0.331 | -0.163 | -0.288 | -0.051 | -0.064 | -0.064 | 0.074 | 0.139 | 0.169
CINP isoform 3 (UniProt Q9BW66) | -0.13 | 0.065 | -0.073 | 0.19 | 0.024 | 0.015 | -0.009 | 0.034 | 0.03 | 
CLCN3 (UniProt P51790) | 0.15 | -0.043 | -0.033 | 0.117 | 0.046 | 0.056 | -0.097 | -0.064 | -0.002 | 0.071
DONSON (UniProt Q9NYP3) | 0.035 | 0.004 | -0.031 | 0.066 | -0.035 | -0.051 | -0.024 | -0.003 | -0.022 | 0.082
DDX54 isoform 2 (UniProt Q8TDD1) | 0.047 | -0.035 | 0.002 | 0.019 | 0.089 | 0.042 | -0.023 | 0.021 | 0.001 | 0.011
DNAJC24 (UniProt Q6P3W2) | 0 | -0.093 | 0.062 | 0.02 | -0.039 | -0.042 | 0.063 | 0.054 | -0.041 | -0.015
CWC22 (UniProt Q9HCG8) | 0.043 | 0.017 | -0.015 | 0.002 | 0.02 | 0.015 | 0 | 0.011 | 0.023 | -0.011
CSNK1D (UniProt P48730) | 0.199 | -0.384 | 0.028 | -0.551 (active) | -0.059 | -0.049 | -0.139 | 0.021 | 0.072 | 
CSTB (UniProt P04080) | 0.057 | 0.009 | -0.017 | 0.079 | -0.022 | -0.206 | -0.008 | -0.004 | -0.055 | -0.005
CKM (UniProt P06732) | 0.033 | 0 | -0.056 | 0.062 | -0.093 | -0.175 | -0.072 | 0.068 | -0.025 | 0.007
CHMP4A isoform 2 (UniProt Q9BY43) | -0.026 | -0.021 | 0.039 | 0 | -0.011 | -0.145 | 0.017 | -0.029 | -0.02 | -0.009
DAPK1 isoform 3 (UniProt P53355) | -0.061 | 0.017 | -0.052 | -0.146 | -0.049 | -0.135 | 0.056 | 0.812 (active) | -0.103 | -0.075
